NCOA1 inh: inhibits human SRC1 coactivator. HEK293 GAL4-SRC1 luciferase reporter, luminescence. inhibition, % at 3.6 µM. AID 588354. 360,000 tested, 0.12% active;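 active = inhibition above the campaign mean plus 3 SD, with each screening campaign given its own cutoff, cut at about 60% in these data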;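 note: 0% = DMSO treated cells and 100% = gossypol at 36 µM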
Efflux pump mplx: inhibitors of Candida antifungal efflux pumps expressed in yeast. S. cerevisiae Candida pump triplex, Nile Red efflux. inhibition, % at 10 µM. 330,000 tested, 0.44% active;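 active = plate passing quality check with inhibition over a set limit, or well fluorescence over plate mean plus 4 SD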;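 note: Nile Red retained in pooled yeast measured as flow cytometry median fluorescence; 0% = buffer negative control and 100% = Enniatin B positive control; higher means more Nile Red kept so more efflux inhibition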
NR2F2 inh: blocks human COUP-TFII nuclear receptor; P24468; HEK293T NGFI-A luciferase reporter, luminescence; inhibition, % at 8.6 µM; 370,000 tested, 0.7% active; AID 686940;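 active = inhibition above a per-plate cutoff, mean inhibition of test wells between control levels plus 3 SD, cut at about 38% in these data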;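 note: cells cotransfected with COUP-TFII expression vector driving the NGFI-A reporter; 0% = median of COUP-TF2 test wells and 100% = reporter-only cells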
NR5A2 inv ag: NR5A2 inverse agonism in reporter assay | inhibition, % at 3.6 µM | O00482 | HEK293T StAR-luciferase reporter, LRH-1 transfected, 24 h | AID 602396 | 360,000 tested, 0.13% active;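 active = inhibition above the mean inhibition of all tested compounds plus 3 SD, cut at about 73% in these data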;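 note: 0% = DMSO wells and 100% = reporter-only cells lacking LRH-1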
Target sequence (O00482 whole entry, looked up): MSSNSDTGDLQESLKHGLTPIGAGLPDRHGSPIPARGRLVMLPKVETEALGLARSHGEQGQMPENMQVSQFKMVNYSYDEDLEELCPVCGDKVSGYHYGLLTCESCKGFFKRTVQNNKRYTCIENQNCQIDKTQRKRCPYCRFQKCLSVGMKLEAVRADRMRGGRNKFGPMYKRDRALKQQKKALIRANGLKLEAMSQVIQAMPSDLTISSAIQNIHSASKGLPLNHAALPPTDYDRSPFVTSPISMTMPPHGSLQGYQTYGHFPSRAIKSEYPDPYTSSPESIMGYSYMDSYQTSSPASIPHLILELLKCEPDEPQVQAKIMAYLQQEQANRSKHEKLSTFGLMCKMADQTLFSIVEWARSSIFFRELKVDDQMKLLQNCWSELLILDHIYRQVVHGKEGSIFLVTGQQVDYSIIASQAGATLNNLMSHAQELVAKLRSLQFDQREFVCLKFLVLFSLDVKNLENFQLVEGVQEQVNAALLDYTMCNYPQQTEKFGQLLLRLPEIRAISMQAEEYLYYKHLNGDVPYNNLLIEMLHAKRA
SRC3 inh: human NCOA3 inhibition; inhibition, % at 3.6 µM; HEK293 GAL4-SRC3 luciferase reporter, luminescence; 360,000 tested, 0.17% active; Q9Y6Q9;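 active = inhibition above a per-campaign cutoff, the mean of all compounds plus 3 SD, cut at about 60% in these data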;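 note: 0% = DMSO-treated cells and 100% = gossypol-treated cells at 36 µM; higher means less SRC3-driven luciferase light from the GAL4 reporter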
SRC2 inh: human SRC2 (NCOA2) inhibition | HEK293 GAL4-SRC2 luciferase reporter, luminescence | inhibition, % at 9 µM | 370,000 tested, 0.17% active | AID 651957;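 active = inhibition above the mean inhibition of all tested compounds plus 3 SD, set per campaign, cut at about 52% in these data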;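 note: 0% = DMSO treated cells and 100% = cells given Gossypol at 36 µM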
VP16 Luc counter: inhibits VP16 reporter, flagging COUP-TFII antagonist hits; shares compounds with NR2F2 inh; HEK293 Gal4-VP16 luciferase reporter, luminescence; inhibition, % at 8.5 µM; 2,500 tested, 25% active; AID 687007; in the data active = inhibition above about 13%
NR2F2 inh conf: COUP-TFII (NR2F2) inhibition, confirmation assay | shares compounds with NR2F2 inh | HEK293 NGFI-A luciferase reporter, luminescence | inhibition, % at 8.5 µM | 2,500 tested, 45% active;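 active = mean inhibition over three repeats above a set limit taken from the earlier primary screen, cut at about 38% in these data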;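 note: 100% = cells given the luciferase reporter alone without the COUP-TF2 vector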
* = called active by the depositor; nt = not tested or not shown; ! = not confirmed by another sample. In the library only some 1.2% were active in any assay of this set; here they are far more common.

SMILES | NCOA1 inh | Efflux pump mplx | NR2F2 inh | NR5A2 inv ag | SRC3 inh | SRC2 inh | VP16 Luc counter | NR2F2 inh conf
COc1ccc2[nH]c3c(NCc4ccco4)ncnc3c2c1 | nt | 0 | nt | nt | nt | nt | nt | nt
O=c1[nH][nH]c2c1[C@H](c1ccc(F)cc1)O[C@H](C1CCCCC1)C2 | nt | nt | -3 | 29 | nt | 6 | nt | nt
CCOc1ccc(-c2cc(CCCC(=O)NCCc3ccc(OC)c(OC)c3OC)no2)cc1 | 2 | 0 | 13 | -6 | 2 | 41 | nt | nt
CCC(=O)N1CCN(c2ccc(NC(=O)COc3ccccc3Cl)cc2)CC1 | 4 | 0 | 50* | 8 | 7 | 30 | 6 | 29
O=C(Cc1coc2cc3c(cc12)CCC3)OCC(=O)N1CCCC1=O | 11 | 0 | 44* | 12 | 26 | 54* | 28* | 13
CC(C)(C)c1ccc2c(c1)OC(C(=O)N/N=C/c1ccc[nH]1)CO2 (centres undefined) | nt | nt | 47* | nt | nt | nt | 0 | 40*
CN(C)CCC(=O)N1C/C(=C/c2ccccc2)C(=O)/C(=C\c2ccccc2)C1 | -58 | nt | 79* | 81* | -6 | 64* | 81* | 87*
CC(CC(=O)Nc1ccc(Cl)c(S(=O)(=O)N2CCOCC2)c1)c1ccccc1 (centres undefined) | 29 | nt | 63* | 22 | 18 | 29 | 4 | 51*
CC(C)Oc1cccc(C(=O)C2CCCN(Cc3cnc(N4CCOCC4)s3)C2)c1 (centres undefined) | -10 | 0 | 37* | 27 | 10 | 10 | -1 | 15
O=C1C(=C(c2ccccc2)N2CCOCC2)Cc2ccccc21 | -9 | nt | 39* | 14 | 9 | -145 | 40* | 14
CCOc1ccc(C(=O)O/N=C(\N)c2ccccn2)cc1 | 17 | 0 | 81* | 29 | 39 | 65* | -93 | -4
Cc1nc(NCc2ccc(S(N)(=O)=O)cc2)c2c(C)c(C)sc2n1 | -6 | 0 | 6 | 15 | -6 | 1 | nt | nt
c1cc2c(cc1C1=NNC(=NC3CC3)SC1)OCCO2 | 57 | 0 | 46* | 25 | 66* | 61* | 52* | 76*
CCOC(=O)C1(Cc2ccccc2C)CCCN(C(=O)c2sccc2C)C1 (centres undefined) | -9 | 0 | -33 | -14 | -16 | -40 | nt | nt
CCN(CC)S(=O)(=O)c1ccc(/C=C/C(=O)Nc2cccc(F)c2)cc1 | -17 | 0 | 38* | -8 | -13 | 11 | -69 | 4
FC(F)(F)c1nnc2c(Sc3ccc(Cl)cc3)nc3ccccc3n12 | 12 | 0 | -3 | 8 | 0 | 1 | nt | nt
CCN=c1scc(-c2ccc3c(c2)NC(=O)CO3)n1N=C1CCCC1 | 22 | 0 | 47*! | 22 | 17 | 3 | -4 | 53*
Cc1ccccc1NC(=S)NCCc1ccccc1 | -6 | 0 | 2 | -6 | 10 | 17 | nt | nt
COCCNC(=O)C(=O)Nc1cc2c3c(c1)CC(=O)N3CCC2 | 8 | 0 | -27 | -4 | -7 | -34 | nt | nt
Cc1cc([N+](=O)[O-])nn1CC(=O)N/N=C/c1ccccc1O | 8 | 0 | 15 | 13 | 14 | -10 | nt | nt
COc1ccc(S(=O)(=O)NCc2ccc(C(=O)N3CCN(Cc4ccccc4)CC3)cc2)cc1 | 10 | 0 | 18 | 6 | 4 | 27 | nt | nt
O=C(C1=C[C@H](c2ccc(C(F)(F)F)cc2)C[C@H](OCCCCO)O1)N1CCOCC1 | 2 | 0 | 1 | 13 | 18 | -8 | nt | nt
c1ccc(Nc2nc(NCc3ccco3)c3ccccc3n2)cc1 | -51 | 0 | 53* | -53 | -2 | 30 | -14 | 26
O=C(CSc1nc2ccccc2o1)Nc1nc2c(s1)CCCC2 | 21 | nt | 52* | 29 | 28 | 12 | -44 | 36
O=C(Nc1ccn(Cc2ccccc2F)n1)c1ccc(COc2ccccc2Cl)cc1 | 13 | 0 | 61* | 25 | 40 | 10 | -15 | 24
SMILES | NCOA1 inh | Efflux pump mplx | NR2F2 inh | NR5A2 inv ag | SRC3 inh | SRC2 inh | VP16 Luc counter | NR2F2 inh conf
Cc1cc(N2CCN(C(=O)c3ccco3)CC2)n2nc(-c3cccc(F)c3)cc2n1 | -10 | 0 | -11 | 42 | -14 | 13 | nt | nt
CCCCCCCCC(=O)N/N=C(\C)c1cccnc1 | 2 | 0 | -10 | 0 | -3 | -17 | nt | nt
O=C(c1ccc(S(=O)(=O)N2CCCCCC2)cc1)N1CCN(Cc2ccccc2)CC1 | -2 | 0 | 15 | 15 | -2 | 13 | nt | nt
CCN(C(=O)CSc1cc(-c2ccccc2)c2ccc(OC)cc2n1)C1CCS(=O)(=O)C1 (centres undefined) | 0 | 0 | 3 | 34 | 6 | 28 | nt | nt
Cc1nc2c(-c3ccc(Cl)cc3)cnn2c(N)c1-c1ccc(F)cc1 | 49 | 0 | 52* | 29 | 50 | 42 | 1 | 68*
CC(C)CC(=O)C1CCCN(C(=O)c2ccc3oc(Cc4ccccc4)nc3c2)C1 (centres undefined) | -1 | 0 | 9 | 12 | 11 | 14 | nt | nt
O=[N+]([O-])c1c(Nc2ccccc2)ccc2nonc12 | -19 | 0 | -25 | 5 | 3 | -26 | nt | nt
C=CCc1cccc(CNc2cnc3ccccc3c2)c1O | 4 | 0 | 47* | 16 | -12 | 27 | -53 | 25
CC(C)C[C@H](NC(=O)N1CC(=O)Nc2ccccc21)C(=O)N[C@@H](C(=O)O)c1ccccc1 | -7 | 0 | 2 | -2 | -21 | 4 | nt | nt
O=C(Cc1cc2ccccc2o1)NCc1ccc(F)cc1 | -22 | 0 | -11 | 0 | -26 | -21 | nt | nt
CN(C(=O)C(C)(C)C)c1ccc(OCC(=O)N2CCc3ccccc3C2)cc1 | 9 | 0 | 48* | 35 | 11 | 19 | 11 | 48*
O=c1cc(CSc2ccc(Cl)cc2)nc2nc[nH]n12 | -19 | 0 | -5 | -5 | -11 | -32 | nt | nt
COc1cc(OC)c(OC)cc1CN(C)CC1CCCN(CCc2ccccc2F)C1 (centres undefined) | 17 | 0 | 9 | 2 | -1 | -13 | nt | nt
C/C(=C\c1ccccc1F)C(=O)c1c(C)cc(C)[nH]c1=O | -13 | 0 | 15 | 14 | -3 | 5 | nt | nt
Cc1[nH]nc2c1C(c1ccc3c(c1)OCO3)N(Cc1ccccc1)C2=O (centres undefined) | nt | nt | -20 | nt | nt | -17 | nt | nt
c1ccc2c(c1)CCN(c1ncnc3c1[nH]c1ccccc13)C2 | 23 | 0 | 71* | 46 | 32 | 36 | 4 | 76*

Source: PubChem
